A number with no mark means an inactive call. Active and inactive are the calls of the source.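 The calls were made as follows, unless noted: active = GFP response above 150% of the DMSO control; inconclusive = Fewer than 70 cells counted for a yeast strain; inactive = the rest.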

A short description of the first assay: TOR pathway reporter MEP2-GFP, retest of hits – S. cerevisiae, flow cytometry GFP, cherry picks, confirmation (AID 2272).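 Also: ratio of well signal to plate DMSO mean so 100% equals DMSO level.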 The settings on record: S. cerevisiae MEP2-GFP strain, 3 h, at 10 µM, stronger effect = higher value. (In general: Flow cytometry measures light scatter and fluorescence of single cells or particles in a stream.)
For `Cc1c(O)nc(SC2CC(=O)N(c3ccccc3)C2=O)[nH]c1=O` (stereo not given), the GFP response vs DMSO is 99.5%.
Consider `COC(=O)c1ccc(/C=N\NC(=O)c2ccc(C)cc2Cl)cc1`, for which the GFP response vs DMSO is 102%.
On to `Cc1cccc(CS(=O)(=O)c2ncc(Cl)c(C(=O)NCc3ccccc3)n2)c1`, for which the GFP response vs DMSO was 100%.
As for `Cc1ccc(S(=O)(=O)N2CCCC2C(=O)OCc2ccco2)cc1` (stereo not given), the GFP response vs DMSO is 107%.
Consider `Clc1ccc(N=c2ssnc2Cl)cc1`, for which the GFP response vs DMSO is 107%.
`O=C1c2ccccc2C(=O)C2OC12` (stereo not given): the GFP response vs DMSO is 226% (active).
Consider `CCCc1[nH]nc2c1C(c1ccc(OC)cc1OC)C(C#N)=C(N)O2` (stereo not given), for which the GFP response vs DMSO is 105%.
In the case of `O=[N+]([O-])c1ncccc1OCc1ccc(-c2ccccc2)cc1`, the GFP response vs DMSO was 160%.
In the case of `C/C(=N/NS(=O)(=O)c1ccccc1)c1ccc(NC(=O)C(F)(F)F)cc1`, the GFP response vs DMSO is 99.5%.
Regarding `O=C1c2ccsc2SCCN1Cc1ccccc1`, the GFP response vs DMSO is 94.1%.
Consider `CCc1ccc(-c2csc(NC(=O)COC(=O)CCc3nc4ccccc4s3)n2)cc1`, for which the GFP response vs DMSO was 103%.
For `COc1ccc(-c2nn(-c3ccccc3)cc2C(=O)NC(=S)NNC(=O)c2ccncc2)cc1`, the GFP response vs DMSO is 101%.
As for `CCOC(=O)Cc1csc(NC(=O)CSc2nnc(-c3ccc(C)cc3)o2)n1`, the GFP response vs DMSO was 104%.
Still for that read-out and setting: the figure for `CCOC(=O)C1=C(Cc2ccc(Cl)cc2)C(=O)c2ccccc2C1=O` is 104%; for `COC(=O)c1ccc(N2C(=O)CC(SCCN)C2=O)cc1` (stereo not given) it is 101%.
For the molecule `O=S1(=O)Nc2c(ccc3cccnc23)-c2ccccc21`, the GFP response vs DMSO was 112%.
Turning to `Cc1cccc2c1NC(=O)/C2=C\C(=O)c1cccs1`, the GFP response vs DMSO is 104%.
The same measure, in the same setting: the figure for `Nc1cccnc1S(=O)(=O)c1cccc(C(F)(F)F)c1` is 102%.
Turning to `CC(Oc1ccc(Br)cc1)C(=O)Nc1nc(-c2ccccn2)cs1` (stereo not given), the GFP response vs DMSO is 117%.
Same read-out and setting: the figure for `O=C1Nc2ccccc2C(=O)C1(Cl)Cc1ccccc1` (stereo not given) is 101%; for `Cc1ccc(C(c2cc(Cl)c3cccnc3c2O)N2CCN(C)CC2)cc1` (stereo not given) it is 116%; for `Cc1ccc(C)c(NC(=O)c2ccccc2O)c1` it is 101%.
For the molecule `CN(C)CCCNc1cc(C(C)(C)C)nc2c(-c3ccc(Cl)cc3)cnn12`, the GFP response vs DMSO was 114%.
For `O=C(O)c1ccc(N/N=C/c2c(F)cccc2Cl)cc1`, the GFP response vs DMSO is 108%.
Same read-out and setting: then `O=C(O)c1ccccc1C(=O)N1CCN(c2cccc(Cl)c2)CC1`, with 97.5%.
Still for that read-out and setting: then `O=C(COC(=O)CCc1nc2ccccc2s1)Nc1nc(-c2ccccc2)cs1`, with 100%; and `O=[N+]([O-])c1cc(O)c2ncccc2c1`, with 114%.
As to `NC1=NC(=O)C(CC(=O)c2ccc(Cl)cc2)S1` (stereo not given), the GFP response vs DMSO was 102%.
In the case of `NC(=O)C1CCN(C(=S)NCCc2ccccc2)CC1`, the GFP response vs DMSO is 99.3%.
With `COc1ccc(-c2cc(C(F)(F)F)nc(S(C)(=O)=O)n2)cc1`, the GFP response vs DMSO is 130%.
`Oc1c(C(Nc2cccc(C(F)(F)F)c2)c2ccncc2)ccc2cccnc12` (stereo not given): the GFP response vs DMSO is 112%.
As for `CC(=O)Nc1cccc(Oc2ccc(-c3noc(C)n3)cc2)c1`, the GFP response vs DMSO was 107%.
For `N#C/C(C(=O)Nc1ccc(Cl)cc1)=C(/S)Nc1ccccc1`, the GFP response vs DMSO is 101%.
Still for that read-out and setting: then `COc1ccc(NC2=C(Cl)C(=O)N(CCc3ccccc3)C2=O)c(OC)c1`, with 98.8%.
Regarding `CCN=C(NCC)SC1CC(=O)N(c2cccc(OCC)c2)C1=O` (stereo not given), the GFP response vs DMSO is 100%.
On the same count and under the same terms, the figure for `Cn1c(=O)[nH]c(=O)c2c1nc(N1CCCCC1)n2CCOc1ccccc1` is 102%; for `CC(=O)Nc1ccc(NC(=O)c2nc(S(=O)(=O)Cc3ccccc3)ncc2Cl)cc1` it is 110%.
For `COc1cc(CCN2C(=O)c3cccc4cccc(c34)C2=O)c(S(=O)(=O)NCCCO)cc1OC`, the GFP response vs DMSO is 99.5%.
Same read-out and setting: the figure for `CCOc1cc(C)c(S(=O)(=O)N2CCCC2)cc1C` is 92.6%; for `CC1CCCCN1S(=O)(=O)c1ccc(C(=O)Nc2nnc(-c3ccccc3Cl)o2)cc1` (stereo not given) it is 102%.

The nature of the next assay: yeast AGP1-GFP fluorescence change, single-dose – cell-based, flow cytometry, S. cerevisiae, cherry picks, confirmation (AID 2273;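 active = GFP response above 150% of the DMSO level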;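 also: median GFP channel fluorescence over the whole cell population gate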). The settings on record: S. cerevisiae AGP1-GFP strain, 3 h, at 10 µM.
With `Cc1c(O)nc(SC2CC(=O)N(c3ccccc3)C2=O)[nH]c1=O` (stereo not given), the GFP response, % of DMSO was 97.1%.
On to `COC(=O)c1ccc(/C=N\NC(=O)c2ccc(C)cc2Cl)cc1`, for which the GFP response, % of DMSO is 96.4%.
The same measure, in the same setting: then `Cc1cccc(CS(=O)(=O)c2ncc(Cl)c(C(=O)NCc3ccccc3)n2)c1`, with 102%.
With `Cc1ccc(S(=O)(=O)N2CCCC2C(=O)OCc2ccco2)cc1` (stereo not given), the GFP response, % of DMSO was 97.6%.
`Clc1ccc(N=c2ssnc2Cl)cc1`: the GFP response, % of DMSO is 97.4%.
Turning to `O=C1c2ccccc2C(=O)C2OC12` (stereo not given), the GFP response, % of DMSO was 133%.
Take `CCCc1[nH]nc2c1C(c1ccc(OC)cc1OC)C(C#N)=C(N)O2` (stereo not given): the GFP response, % of DMSO was 90.4%.
Regarding `O=[N+]([O-])c1ncccc1OCc1ccc(-c2ccccc2)cc1`, the GFP response, % of DMSO is 104%.
Regarding `C/C(=N/NS(=O)(=O)c1ccccc1)c1ccc(NC(=O)C(F)(F)F)cc1`, the GFP response, % of DMSO is 91%.
For `O=C1c2ccsc2SCCN1Cc1ccccc1`, the GFP response, % of DMSO was 101%.
Take `CCc1ccc(-c2csc(NC(=O)COC(=O)CCc3nc4ccccc4s3)n2)cc1`: the GFP response, % of DMSO was 103%.
As to `COc1ccc(-c2nn(-c3ccccc3)cc2C(=O)NC(=S)NNC(=O)c2ccncc2)cc1`, the GFP response, % of DMSO is 101%.
Still for that read-out and setting: the figure for `CCOC(=O)Cc1csc(NC(=O)CSc2nnc(-c3ccc(C)cc3)o2)n1` is 104%; for `CCOC(=O)C1=C(Cc2ccc(Cl)cc2)C(=O)c2ccccc2C1=O` it is 97.3%.
Still for that read-out and setting: the figure for `COC(=O)c1ccc(N2C(=O)CC(SCCN)C2=O)cc1` (stereo not given) is 103%; for `O=S1(=O)Nc2c(ccc3cccnc23)-c2ccccc21` it is 103%; for `Cc1cccc2c1NC(=O)/C2=C\C(=O)c1cccs1` it is 107%.
In the case of `Nc1cccnc1S(=O)(=O)c1cccc(C(F)(F)F)c1`, the GFP response, % of DMSO was 98.9%.
For `CC(Oc1ccc(Br)cc1)C(=O)Nc1nc(-c2ccccn2)cs1` (stereo not given), the GFP response, % of DMSO is 92.9%.
On the same count and under the same terms, then `O=C1Nc2ccccc2C(=O)C1(Cl)Cc1ccccc1` (stereo not given), with 102%; and `Cc1ccc(C(c2cc(Cl)c3cccnc3c2O)N2CCN(C)CC2)cc1` (stereo not given), with 95.9%.
On to `Cc1ccc(C)c(NC(=O)c2ccccc2O)c1`, for which the GFP response, % of DMSO is 97.3%.
With `CN(C)CCCNc1cc(C(C)(C)C)nc2c(-c3ccc(Cl)cc3)cnn12`, the GFP response, % of DMSO is 107%.
Regarding `O=C(O)c1ccc(N/N=C/c2c(F)cccc2Cl)cc1`, the GFP response, % of DMSO is 94%.
Regarding `O=C(O)c1ccccc1C(=O)N1CCN(c2cccc(Cl)c2)CC1`, the GFP response, % of DMSO was 95.4%.
Same read-out and setting: then `O=C(COC(=O)CCc1nc2ccccc2s1)Nc1nc(-c2ccccc2)cs1`, with 101%; and `O=[N+]([O-])c1cc(O)c2ncccc2c1`, with 94.3%.
As to `NC1=NC(=O)C(CC(=O)c2ccc(Cl)cc2)S1` (stereo not given), the GFP response, % of DMSO was 96.7%.
As to `NC(=O)C1CCN(C(=S)NCCc2ccccc2)CC1`, the GFP response, % of DMSO was 102%.
For `COc1ccc(-c2cc(C(F)(F)F)nc(S(C)(=O)=O)n2)cc1`, the GFP response, % of DMSO was 116%.
Take `Oc1c(C(Nc2cccc(C(F)(F)F)c2)c2ccncc2)ccc2cccnc12` (stereo not given): the GFP response, % of DMSO is 94%.
The same measure, in the same setting: the figure for `CC(=O)Nc1cccc(Oc2ccc(-c3noc(C)n3)cc2)c1` is 93.6%.
Regarding `N#C/C(C(=O)Nc1ccc(Cl)cc1)=C(/S)Nc1ccccc1`, the GFP response, % of DMSO was 100%.
Regarding `COc1ccc(NC2=C(Cl)C(=O)N(CCc3ccccc3)C2=O)c(OC)c1`, the GFP response, % of DMSO is 97.9%.
On to `CCN=C(NCC)SC1CC(=O)N(c2cccc(OCC)c2)C1=O` (stereo not given), for which the GFP response, % of DMSO is 101%.
As for `Cn1c(=O)[nH]c(=O)c2c1nc(N1CCCCC1)n2CCOc1ccccc1`, the GFP response, % of DMSO is 104%.
In the case of `CC(=O)Nc1ccc(NC(=O)c2nc(S(=O)(=O)Cc3ccccc3)ncc2Cl)cc1`, the GFP response, % of DMSO was 96.8%.
For the molecule `COc1cc(CCN2C(=O)c3cccc4cccc(c34)C2=O)c(S(=O)(=O)NCCCO)cc1OC`, the GFP response, % of DMSO is 93.6%.
Still for that read-out and setting: then `CCOc1cc(C)c(S(=O)(=O)N2CCCC2)cc1C`, with 94.5%.
On to `CC1CCCCN1S(=O)(=O)c1ccc(C(=O)Nc2nnc(-c3ccccc3Cl)o2)cc1` (stereo not given), for which the GFP response, % of DMSO is 98.3%.

These data come from PubChem BioAssay.
